These results are taken from PubChem BioAssay AID1578 (Sanford-Burnham Center for Chemical Genomics, 2009).

The structures appear in SMILES notation. About 3,000 (1%) of roughly 290,000 compounds were called active. Cut-off read from the data, not from the text of the source: active = inhibition mostly above about 36% (no sharp cut-off); inactive = mostly below about 34%. Shown is part of a subset that was picked to be rich in actives.

The nature of the test: NOD1 signaling inhibitors, primary screen, cell-based, luminescence, uHTS (AID 1578).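 Note: HEK-293T reporter cells stimulated with the NOD1 agonist gamma-tri-DAP.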 The following applies: NOD1-driven NF-kB luciferase reporter cells, at 4 µM, active compounds read high.
Regarding `COc1ccc(C(=O)N/C(=C/c2cccs2)c2nc3ccccc3[nH]2)cc1OC`, the inhibition is -5.7% (inactive).
Next, `CCCCN(C(=O)/C=C/c1ccc(OCC(C)C)c(OCC)c1)c1c(N)n(CCC)c(=O)[nH]c1=O`: -20.9% (inactive); `COc1cccc(CN2CCN(C(=S)NCc3ccc(Cl)cc3)CC2)c1`: -10.4% (inactive).
Next, `Clc1ccc(-c2nc3n(n2)Cc2ccccc2-3)cc1`: -7.2% (inactive); `COc1ccc(NC(=O)N2c3ccccc3CC2C)cc1OC` (stereo not drawn): -26.9% (inactive); `CCOC(=O)c1c(-c2ccccc2)csc1NC(=O)c1cc(S(=O)(=O)N2CCOCC2)ccc1C`: -1.6% (inactive).
`Cc1cc(C(=O)CSc2cccc[n+]2[O-])c(C)n1-c1ccc(OC(F)F)cc1`: the inhibition is 2.7% (inactive).
To `COc1cccc(NC(=S)N2C3CCCC2CC(NC(=O)C2CC2)C3)c1` (stereo not drawn) belongs -11.4% (inactive).
As for `Cc1ccc(O)c(C(=O)c2cc(C#N)c(=O)n(C(C)c3ccccc3)c2)c1` (stereo not drawn), the inhibition is -4.6% (inactive).
As to `O=C(Cc1ccccc1F)OCN1C(=O)c2ccccc2C1=O`, the inhibition was -15.6% (inactive).
Consider `O=C(Cc1ccccc1)NN1C(=O)C2C3C=CC(C3)[C@@H]2C1=O` (stereo partly drawn), for which the inhibition is -12.9% (inactive).
With `N#CCSc1n[nH]c2nc3c(c(=O)n12)C1(CCCC1)Cc1ccccc1-3`, the inhibition was 16.8% (inactive).
Next, `Cc1ccc(C(=O)CSc2ncnc3sc4c(c23)CCC(C)C4)cc1` (stereo not drawn): -2.7% (inactive).
To `Cc1ccc(C(=O)OCC(=O)c2c(N)n(C)c(=O)n(C)c2=O)cc1S(=O)(=O)N1CCCCC1` belongs -7.4% (inactive); to `CCCCS(=O)(=O)/C=C\C=C/S(=O)(=O)CCCC`, 97.7% (active); to `COc1ccc(C(=O)OC(COc2ccccc2)Cn2ccnc2)cc1` (stereo not drawn), 2.7% (inactive).
To `C=CCc1cc(Cl)ccc1OCCNCCCOC` belongs -15.8% (inactive).
As for `Cc1c(NC(=O)Nc2cccc(C#N)c2)c(=O)n(-c2ccccc2)n1C`, the inhibition was -8.2% (inactive).
Next, `COc1ccc(CNC(=O)c2ccc3ccccc3n2)cc1`: -33.9% (inactive); `Cc1ccccc1-n1c(C)cc(/C=N/Nc2ccc([N+](=O)[O-])cn2)c1C`: -119% (inactive).
Next, `C/C(=N\NC(=O)c1ccccn1)C12CC3CC(CC(C3)C1)C2`: -2.5% (inactive).
To `Cc1ccc(C(=O)CCC(=O)Nc2ccc(Cl)c(S(=O)(=O)Nc3cccc(Cl)c3)c2)cc1` belongs 19.9% (inactive).
For `CCC1Oc2ccc(C)cc2N(CC(=O)N(Cc2cccnc2)Cc2cccc(F)c2)C1=O` (stereo not drawn), the inhibition was 34.6% (active).
To `Cc1ccccc1-c1nsc(SCC(=O)c2ccc(Cl)cc2)n1` belongs -4.8% (inactive).
With `C=CCNC(=S)N/N=C/c1ccc(-c2cccc([N+](=O)[O-])c2)o1`, the inhibition was -8.7% (inactive).
To `Cc1cc(C)c(C)c(S(=O)(=O)N2CCCCC2C(=O)O)c1C` (stereo not drawn) belongs 0.3% (inactive); to `O=C(NCC(Cl)c1ccc2ccccc2c1)c1c(F)cccc1F` (stereo not drawn), 31.2% (active).
As for `CCN(CC)C(=O)C[n+]1cccc(/C=N/O)c1`, the inhibition is -12.8% (inactive).
To `CCc1nc2sc3c(c2c(=O)n1CCO)CCC3` belongs -18.6% (inactive).
Next, `COc1ccccc1N(CC(=O)Nc1ccccc1C)S(C)(=O)=O`: -26.9% (inactive).
To `O=C(NNS(=O)(=O)c1ccc([N+](=O)[O-])cc1)C(=O)Nc1cccc(C(=O)O)c1` belongs -14.5% (inactive); to `Cc1cccc2c1CC(C)(C)N=C2C1=C(O)CCCC1=O`, -19.9% (inactive).
As to `O=c1c2cc(NC(=S)N3CCCCC3)ccc2nc2n1CCCCC2`, the inhibition is -32.7% (inactive).
For the compound `Cc1nnc(SCC(=O)c2ccccc2F)n1Cc1ccccc1`, the inhibition was -6.1% (inactive).
Next, `COc1ccc2nc(NCCCO)[nH]c2c1`: -28.1% (inactive); `CNC(=S)N/N=C1\C(=O)c2cccc3cccc1c23`: 98.1% (active).
Next, `Cc1cc(/C=C2\SC(=O)N(C)C2=O)c(C)n1-c1ccc(O)cc1`: 0.7% (inactive).
Next, `O=C(c1ccc(CSc2ccc(Cl)cc2)cc1)N1CCCC1`: -3.6% (inactive); `Cc1cc(Cl)ccc1OCC(=O)NCCCCc1ccccc1`: -5.1% (inactive).
`Cc1cccc(C)c1NC(=O)CSc1nnc([C@@H]2CCCN2C(=O)OC(C)(C)C)o1`: the inhibition was -0.7% (inactive).
Consider `Cc1ccccc1CC(=O)N1CCCC(CCC(=O)N2CCN(c3ccccn3)CC2)C1` (stereo not drawn), for which the inhibition is -12.6% (inactive).
Take `COc1cc(OC)cc(-c2nnc(Nc3nc4c(F)cccc4s3)o2)c1`: the inhibition was 21% (inactive).
To `Cc1cc(CN(C)C(=O)c2cc(COc3ccc4ncccc4c3)on2)on1` belongs 13.2% (inactive).
To `CCNC(=S)N/N=C(\C)c1ccc2ccccc2c1OC(F)F` belongs -20.3% (inactive); to `C=C1C(=O)O[C@@H]2[C@H]1[C@@H](OC(=O)/C(C)=C/C)C/C(C)=C\C(=O)/C=C(\C)[C@@H]2O`, 54.7% (active); to `CCCCCCCCCC[N+](C)(C)CC/C=C1/c2ccccc2Sc2ccc(Cl)cc21`, -0.8% (inactive).
Next, `O=C(COC(=O)/C=C/C(=O)N1CCN(c2ccccc2)CC1)NCc1ccc(F)cc1`: -5.2% (inactive); `CC(=O)Oc1ccc(/C=C(\NC(=O)c2ccco2)C(=O)Nc2ccc(C(C)=O)cc2)cc1`: -31.3% (inactive).
With `Cc1ccc(OCc2cc(C(=O)NCc3cc(F)ccc3C)no2)cn1`, the inhibition is -13.5% (inactive).
To `CCOC(=O)c1nc2nc(C)cc(=O)n2[nH]1` belongs -8.6% (inactive).
Next, `CC(=O)c1c(C)[nH]c(C(=O)Nc2nc(-c3ccc(Cl)cc3)cs2)c1C`: 66.1% (inactive); `O=C(Nc1nonc1NC(=O)c1cccs1)c1cccs1`: 58.9% (active).
Turning to `COc1ccc(CCNC(=O)c2cccs2)cc1OC`, the inhibition is -51.6% (inactive).
As to `COc1ccc(-n2nc3c(c2NC(=O)CCCl)CSC3)cc1`, the inhibition was 1.9% (inactive).
Turning to `CCOc1ccc(-c2nc(N)ncc2-c2ccccc2)c(O)c1`, the inhibition is 2.9% (inactive).
Next, `CCOC(=O)C1CCN(Cc2cc(C(C)C)c(O)c(C(C)C)c2)CC1`: -13.9% (inactive).
Next, `CCCCCCCn1c2c(c(=N)c3ccccc31)CCC2`: 77.4% (active).
Next, `CC(Sc1nc(-c2ccccc2)cc(C(F)(F)F)n1)C(=O)N1CCCC1` (stereo not drawn): -30.7% (inactive).
Consider `O=C(CSc1nc2ccccc2s1)NNC(=S)Nc1ccc(Cl)cc1`, for which the inhibition is -14.3% (inactive).
Next, `CCNC(=O)COC(=O)c1cc(-c2ccccc2)nn1-c1ccccc1`: -16.6% (inactive); `CN(C[C@H](CC1CCCCC1)N(C[C@H](Cc1ccccc1)N(CCc1ccccc1)N=O)N=O)N=O`: -18.5% (inactive); `O=C(O)c1cccc(N/N=C/c2ccc(F)c(F)c2)c1`: -12.4% (inactive).
As to `COc1cccc(CN(C)c2nc(-c3cccs3)nc3ccccc23)c1`, the inhibition was 7.9% (inactive).
Turning to `N#Cc1c(-c2ccccc2)cc(-c2ccccc2)nc1SCc1nnc(-c2ccccc2)o1`, the inhibition was 12.9% (inactive).
With `CCCCC(=O)NC(c1cccs1)c1cc(Cl)c2cccnc2c1O` (stereo not drawn), the inhibition is -31.4% (inactive).
Next, `OCCN1CCN(c2ncnc3ccc(Br)cc23)CC1`: 66.7% (active); `CCOC(=O)c1[nH]ncc1CN1CCCC(C(=O)c2cc(Cl)ccc2OC)C1` (stereo not drawn): 16.4% (inactive); `CCOc1ccc(OCc2ccc(C(=O)NC(C)C)o2)cc1`: -2.6% (inactive).
`CCOC(=O)CS(=O)(=O)c1nc(-c2ccccc2)cc(C(F)(F)F)n1`: the inhibition was 69.2% (active).
Turning to `Cc1ccc(NC(=O)c2cc3ccccc3oc2=O)cc1S(=O)(=O)N(C)C`, the inhibition was 98.1% (active).
Regarding `CC(=O)c1c(C)[nH]c(C(=O)Nc2nc(C)cs2)c1C`, the inhibition is 12.4% (inactive).
To `COCCn1nnnc1C(CC(C)C)N1CCN(c2ccccc2)CC1` (stereo not drawn) belongs -24.8% (inactive); to `Cc1nn(-c2nc3ccccc3[nH]2)c(=O)c2ccccc12`, 94.4% (active).
For `COc1ccc(C(=O)NNC(=O)CN2CCC(n3nnc4cc(C)ccc43)CC2)cc1`, the inhibition was -14.9% (inactive).
Next, `O=C(COc1ccccc1)NCc1ccc(-n2cccc2)cc1`: -34.8% (inactive); `CCn1c(Cl)c(C=O)s/c1=N\S(=O)(=O)c1ccccc1`: 34% (active).
Next, `COc1ccc(CN(CC(=O)NCc2ccco2)C(=O)CCC(=O)Nc2ccccn2)cc1`: -20.6% (inactive).
Next, `COC(=O)C1=C(C)NC(C)=C(C(=O)OC)C1c1ccco1`: -5.8% (inactive).
Regarding `CCCc1[nH][nH]c(=O)c1C(c1ccc(Cl)cc1)C(C#N)C#N` (stereo not drawn), the inhibition is 3.7% (inactive).
Take `C=CCNC(=O)C1CCN(c2c([N+](=O)[O-])cc(C(F)(F)F)cc2[N+](=O)[O-])CC1`: the inhibition was 2.2% (inactive).
To `O=C1CCN(CCCc2ccccc2)CCN1[C@H](CO)Cc1ccccc1` belongs -31.4% (inactive).
As for `COC(=O)/C(N=Nc1cccc(C(F)(F)F)c1)=C(\C)O`, the inhibition was 1.3% (inactive).
Regarding `CC(=O)c1ccc(C(=O)N2CCCC(CO)(Cc3ccccc3C)C2)s1` (stereo not drawn), the inhibition was -39% (inactive).
On to `CCc1ccc(/C=C/c2c([N+](=O)[O-])c(=O)n(C)c(=O)n2C)cc1`, for which the inhibition is 22.5% (inactive).
Next, `COc1ccc(/C=N/Nc2ccc(C(=O)O)cc2)cc1OC`: -8.6% (inactive); `O=C(O)c1ccc(-c2ccc(-c3ccccc3)cc2)s1`: 93.5% (active); `Cc1cc(C=C2C(=O)c3ccccc3C2=O)c(C)n1-c1ccccc1`: 32.4% (inactive).
Consider `COc1ccc(S(=O)(=O)N(C)CC(=O)N2CCCC2)cc1OC`, for which the inhibition was -5.3% (inactive).
For the compound `CCOC(=O)CNC(=O)C(CC(N)=O)NC(=O)OC(C)(C)C` (stereo not drawn), the inhibition is -7.6% (inactive).
To `COc1ccc(Nc2nc3ccccc3nc2NS(=O)(=O)c2cccs2)cc1` belongs 39.2% (inactive); to `C=CCn1c(O)c(CN2CCCCC2)c(C)c(C#N)c1=O`, -25.8% (inactive); to `O=C(CNC(=S)N(CCCN1CCOCC1)Cc1cccs1)NCc1ccc(Cl)cc1`, -16.7% (inactive).
Consider `CCc1nnc(NS(=O)(=O)c2ccc(NC(=S)NC(=O)c3ccc(OC)c(OC)c3)cc2)s1`, for which the inhibition was -10.1% (inactive).
Next, `Cc1cccc2sc(NC(=O)CSc3cn[nH]n3)nc12`: 19% (inactive); `CCC(C)(C)NC(=S)Nc1ccccc1C`: -38.1% (inactive).
To `O=C(c1cc(-c2ccccc2Cl)nc2ccc(Br)cc12)N1CCN(c2ccccn2)CC1` belongs -7.5% (inactive); to `COC(=O)Cc1ccc(NC(=S)NCc2ccccc2OC)cc1`, -14.6% (inactive); to `COC(=O)C1(CCSC)NC(c2ccco2)C2C(=O)N(C)C(=O)C21` (stereo not drawn), -7.2% (inactive).
